Active and inactive are the calls of the source. Unless noted, calls follow the shape of the dose curve; as a rule, active = well fitted curve in the direction sought with a large enough effect in the repeat runs; inconclusive = weak or mixed curves; inactive = no such curve, though single readings can be large; an effect the other way counts as inactive or inconclusive.
Columns and labels:
[1] = qHTS assay to test for compound auto fluorescence at 535 nm (green) in HEK293 cells (AID 720680)
[2] = qHTS assay to test for compound auto fluorescence at 460 nm (blue) in HEK293 cell free culture (AID 720681)
Outline: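 Test compounds were pinned into cell-free culture medium (DMEM with 10% FBS) and fluorescence was read directly at Ex/Em 405/460 nm. Signals were expressed as fluorescence equivalents of triamterene, with DMSO vehicle as control.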

[3] = qHTS assay to test for compound auto fluorescence at 535 nm (green) in HEK293 cell free culture (AID 720682)
Outline: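 Steps: dispense DMEM/10% FBS into empty wells; pin in compound or DMSO; measure fluorescence at 485/535 nm. Values are fluorescein equivalents.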

[4] = qHTS assay to test for compound auto fluorescence at 590 nm (red) in HEK293 cell free culture (AID 720683)
Outline: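 Tox21 10K library compounds were pinned into cell-free DMEM with 10% FBS and fluorescence was read at excitation 540 nm. Activity is expressed as Rose Bengal sodium equivalency.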

[5] = qHTS assay to test for compound auto fluorescence at 590 nm (red) in HepG2 cell free culture (AID 720684)
Outline: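 Measured in medium alone (MEM containing 10% FBS) following pintool addition of compound; emission at 590 nm with 540 nm excitation, referenced to Rose Bengal sodium.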

[6] = qHTS assay to test for compound auto fluorescence at 460 nm (blue) in HepG2 cell free culture (AID 720685)
Outline: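 Compound (23 nL) or DMSO pinned into cell-free MEM with 10% FBS; blue fluorescence read at 405/460 nm excitation/emission, expressed as auto-fluorescence equivalency to triamterene.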

[7] = qHTS assay to test for compound auto fluorescence at 535 nm (green) in HepG2 cell free culture (AID 720686)
[8] = qHTS assay to test for compound auto fluorescence at 460 nm (blue) in HepG2 cells (AID 720687)
Outline: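 Cells (2,000/well in MEM with 10% FBS) attached overnight at 37 C, then were exposed to compound or DMSO for 1 hr at 37 C, 5% CO2. Fluorescence read at Ex/Em 405/460 nm, expressed as triamterene-equivalent signal.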

[9] = molecular target: Glucocorticoid receptor (Homo sapiens) (UniProt P04150); test: qHTS assay to identify small molecule agonists of the glucocorticoid receptor (GR) signaling pathway (AID 720691; active = well fitted activation curve with a large enough effect in the signal ratio in the repeat runs, not every such curve was filed as active; inconclusive = weak or mixed curves, or effect the other way; inactive = no such curve, though single readings can be large or run the other way; the % refers to the signal ratio; also: potency is read from the fitted curve at half-maximal effect)
Outline: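 Reporter read-out: fluorescence intensity following 2 h room-temperature LiveBLAzer B/G FRET substrate loading. Prior step: GR-bla HeLa cells held 4 h, then treated 18 h at 37 C.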

[10] = qHTS assay to identify small molecule antagonists of the glucocorticoid receptor (GR) signaling pathway - cell viability counter screen (AID 720693); also: nearly all actives have a fitted effect of over 55% in size
[11] = qHTS assay for identifying genotoxic compounds that show differential cytotoxicity against isogenic chicken DT40 cell lines with known DNA damage response pathways - wild type cell line (AID 743012); also: nearly all actives have a fitted effect of over 60% in size; also: potency is read from the fitted curve at half-maximal effect
Outline: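 Using parental DT40 (300 cells/well), compounds delivered in DMSO incubate 40 h at 37 C/5% CO2. CellTiter-Glo reagent then stands 30 min at room temperature, and luminescence gives cell viability.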

[12] = qHTS assay for identifying genotoxic compounds that show differential cytotoxicity against isogenic chicken DT40 cell lines with known DNA damage response pathways - Rev3 mutant cell line (AID 743014); also: nearly all actives have a fitted effect of over 55% in size; also: potency is read from the fitted curve at half-maximal effect
[13] = qHTS assay for identifying genotoxic compounds that show differential cytotoxicity against isogenic chicken DT40 cell lines with known DNA damage response pathways - Rad54/Ku70 mutant cell line (AID 743015); also: nearly all actives have a fitted effect of over 60% in size; also: potency is read from the fitted curve at half-maximal effect
[14] = qHTS assay to identify small molecule antagonists of the androgen receptor (AR) signaling pathway - cell viability counter screen (AID 743033; also: nearly all actives have a fitted effect of over 45% in size)
[15] = qHTS assay to identify small molecule antagonists of the androgen receptor (AR) signaling pathway using the MDA cell line - cell viability counter screen (AID 743041; also: nearly all actives have a fitted effect of over 45% in size; also: potency is read from the fitted curve at half-maximal effect)
Outline: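 Viability counter screen run alongside the AR antagonist reporter: cells seeded 5 h before compound, R1881 added, 16 h incubation at 37C without CO2, fluorescent CellTiter-Fluor signal quantified.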

[16] = molecular target: Glucocorticoid receptor (Homo sapiens) (UniProt P04150); test: qHTS assay to identify small molecule antagonists of the glucocorticoid receptor (GR) signaling pathway (AID 720692; active = well fitted inhibition curve with a large enough effect in the signal ratio in the repeat runs, not every such curve was filed as active; inconclusive = weak or mixed curves, or effect the other way; inactive = no such curve, though single readings can be large or run the other way; the % refers to the signal ratio)
Outline: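 Dexamethasone (5 nM final) stimulated a stably integrated GRE-beta-lactamase reporter in HeLa cells during 18 h co-incubation with compounds; signal was quantified as fluorescence intensity of B/G FRET substrate after 2 h.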

[17] = molecular target: Androgen receptor (Homo sapiens) (UniProt P10275); test: qHTS assay to identify small molecule antagonists of the androgen receptor (AR) signaling pathway (AID 743035; active = well fitted inhibition curve with a large enough effect in the signal ratio in the repeat runs, not every such curve was filed as active; inconclusive = weak or mixed curves, or effect the other way; inactive = no such curve, though single readings can be large or run the other way; the % refers to the signal ratio)
Outline: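 Using qHTS, AR-UAS-bla GripTite HEK293 cells received compound, then R1881, and were cultured 16 h at 37C/5% CO2 before a 2 h room-temperature LiveBLAzer B/G FRET substrate step and fluorescence measurement.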

[18] = molecular target: Androgen receptor (Homo sapiens) (UniProt P10275); test: qHTS assay to identify small molecule agonists of the androgen receptor (AR) signaling pathway (AID 743036; active = well fitted activation curve with a large enough effect in the signal ratio in the repeat runs, with a control signal flat, not every such curve was filed as active; inconclusive = weak or mixed curves, or effect the other way; inactive = no such curve, though single readings can be large or run the other way; the % refers to the signal ratio)
Outline: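 Reporter line: GeneBLAzer AR-UAS-bla-GripTite (HEK293). Steps: plate cells, 4 h rest, add compounds, 16 h at 37C, add LiveBLAzer B/G substrate, 2 h at RT, read fluorescence.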

[19] = molecular target: Androgen receptor (Homo sapiens) (UniProt P10275); test: qHTS assay to identify small molecule agonists of the androgen receptor (AR) signaling pathway using the MDA cell line (AID 743040; also: nearly all actives have a fitted effect of over 20% in size)
Outline: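 Luminescence from ONE-Glo, read after 30 min at room temperature, reflects MMTV-driven luciferase in MDA-kb2 cells (AR- and GR-responsive). Treatment lasted 16 h at 37C, 0% CO2.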

[20] = molecular target: Androgen receptor (Homo sapiens) (UniProt P10275); test: qHTS assay to identify small molecule antagonists of the androgen receptor (AR) signaling pathway using the MDA cell line (AID 743042; also: nearly all actives have a fitted effect of over 55% in size)
Outline: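 MDA-kb2 cells (human breast carcinoma, stably carrying an MMTV-luciferase reporter responsive to AR and GR) were plated at 3,000 cells/well and preincubated 5 hr at 37C, then given compound plus R1881 agonist for 16 h. ONE-Glo luminescence was read.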
% is scaled to controls: 0 for no effect and ±100 for the full control effect.

Sequence of Glucocorticoid receptor (Homo sapiens) (P04150 whole entry, looked up): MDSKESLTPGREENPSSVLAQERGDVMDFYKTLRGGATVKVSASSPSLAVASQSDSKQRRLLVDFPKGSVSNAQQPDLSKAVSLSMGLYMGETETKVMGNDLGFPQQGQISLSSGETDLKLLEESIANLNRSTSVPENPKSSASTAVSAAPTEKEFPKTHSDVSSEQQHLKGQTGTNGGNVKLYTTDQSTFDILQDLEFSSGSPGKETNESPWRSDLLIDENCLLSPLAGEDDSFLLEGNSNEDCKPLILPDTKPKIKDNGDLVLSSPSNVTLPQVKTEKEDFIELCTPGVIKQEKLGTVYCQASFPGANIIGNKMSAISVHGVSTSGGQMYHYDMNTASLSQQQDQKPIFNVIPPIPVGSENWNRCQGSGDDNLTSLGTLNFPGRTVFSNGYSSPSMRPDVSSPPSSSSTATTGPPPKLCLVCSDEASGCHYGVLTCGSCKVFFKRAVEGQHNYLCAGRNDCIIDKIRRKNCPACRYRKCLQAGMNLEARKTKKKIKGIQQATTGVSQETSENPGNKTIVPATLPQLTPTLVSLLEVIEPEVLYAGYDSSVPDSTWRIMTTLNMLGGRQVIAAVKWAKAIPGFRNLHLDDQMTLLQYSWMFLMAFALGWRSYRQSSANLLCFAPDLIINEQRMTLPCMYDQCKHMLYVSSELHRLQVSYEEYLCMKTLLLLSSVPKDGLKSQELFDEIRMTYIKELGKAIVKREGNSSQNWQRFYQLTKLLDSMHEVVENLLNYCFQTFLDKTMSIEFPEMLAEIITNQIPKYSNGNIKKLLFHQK
Sequence of Androgen receptor (Homo sapiens) (P10275 whole entry, looked up): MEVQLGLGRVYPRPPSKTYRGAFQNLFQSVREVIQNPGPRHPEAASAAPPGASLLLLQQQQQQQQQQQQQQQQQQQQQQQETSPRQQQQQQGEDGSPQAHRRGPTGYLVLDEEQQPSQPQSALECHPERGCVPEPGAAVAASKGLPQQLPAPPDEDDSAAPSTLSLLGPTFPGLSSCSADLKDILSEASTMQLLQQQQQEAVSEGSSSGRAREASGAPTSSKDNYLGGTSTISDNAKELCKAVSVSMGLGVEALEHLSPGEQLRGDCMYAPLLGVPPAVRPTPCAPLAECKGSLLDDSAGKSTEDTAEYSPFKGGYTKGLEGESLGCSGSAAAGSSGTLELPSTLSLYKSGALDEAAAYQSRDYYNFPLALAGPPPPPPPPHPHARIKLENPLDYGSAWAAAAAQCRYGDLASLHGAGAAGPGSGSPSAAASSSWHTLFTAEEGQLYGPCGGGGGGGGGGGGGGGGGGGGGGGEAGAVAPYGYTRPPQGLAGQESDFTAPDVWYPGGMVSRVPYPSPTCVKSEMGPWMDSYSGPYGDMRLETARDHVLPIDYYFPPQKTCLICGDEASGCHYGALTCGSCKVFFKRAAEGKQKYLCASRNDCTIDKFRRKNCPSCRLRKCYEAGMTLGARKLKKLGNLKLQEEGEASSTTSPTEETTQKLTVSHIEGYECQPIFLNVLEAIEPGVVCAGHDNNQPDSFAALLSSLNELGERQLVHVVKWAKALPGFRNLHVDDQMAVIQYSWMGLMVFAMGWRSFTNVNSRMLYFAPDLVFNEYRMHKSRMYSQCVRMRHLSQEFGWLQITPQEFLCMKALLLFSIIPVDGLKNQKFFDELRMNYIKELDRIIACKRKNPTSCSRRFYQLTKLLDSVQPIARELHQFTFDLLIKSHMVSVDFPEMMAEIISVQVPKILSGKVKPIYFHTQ

CCOc1ccccc1O[C@H](c1ccccc1)[C@H]1CNCCO1
inactive: outcome [1] | Potency [2] | outcome [3] | outcome [4] | outcome [5] | Potency [6] | outcome [7] | Potency [8] | Potency [9] | Potency [10] | Potency [14] | Potency [15]
active: Potency [11] 29.8 µM | Potency [12] 26.6 µM | Potency [13] 13.3 µM

CCOC(=O)[C@H](CCc1ccccc1)N[C@@H](C)C(=O)N(CC(=O)O)C1Cc2ccccc2C1
inactive: outcome [1] | Potency [2] | outcome [3] | outcome [4] | outcome [5] | Potency [6] | outcome [7] | Potency [8] | Potency [9] | Potency [16] | Potency [10] | Potency [15]
active: Potency [11] 21.1 µM | Potency [13] 23.7 µM

O=c1[nH]ncc2ccccc12
inactive: outcome [1] | Potency [2] | outcome [3] | outcome [4] | outcome [5] | Potency [6] | outcome [7] | Potency [8] | Potency [9] | Potency [16] | Potency [10] | Potency [11] | Potency [13] | Potency [15]

CCN(CC)CCNC(=O)COc1ccc(OC)cc1
inactive: outcome [1] | Potency [2] | outcome [3] | outcome [4] | outcome [5] | Potency [6] | outcome [7] | Potency [8] | Potency [9] | Potency [16] | Potency [10] | Potency [11] | Potency [12] | Potency [14] | Potency [15]

Nc1cccc2c1CN(C1CCC(=O)NC1=O)C2=O (stereo not drawn)
inactive: outcome [1] | Potency [2] | outcome [3] | outcome [4] | outcome [5] | Potency [6] | outcome [7] | Potency [8] | Potency [9] | Potency [16] | Potency [10] | Potency [11] | Potency [14] | Potency [15]

CC(CO)CO
inactive: outcome [1] | Potency [2] | outcome [3] | outcome [4] | outcome [5] | Potency [6] | outcome [7] | Potency [8] | Potency [9] | Potency [16] | Potency [10] | Potency [11] | Potency [12] | Potency [13] | Potency [14] | Potency [15]

CCC(OCCCOC)OC(C)=O (stereo not drawn)
inactive: outcome [1] | Potency [2] | outcome [3] | outcome [4] | outcome [5] | Potency [6] | outcome [7] | Potency [8] | Potency [9] | Potency [16] | Potency [10] | Potency [11] | Potency [13] | Potency [14] | Potency [15]

Cc1cc(C)cc(N)c1
inactive: outcome [1] | Potency [2] | outcome [3] | outcome [4] | outcome [5] | Potency [6] | outcome [7] | Potency [8] | Potency [9] | Potency [16] | Potency [10] | Potency [11] | Potency [13] | Potency [14] | Potency [17] | outcome [18] | outcome [19] | Potency [15] | Potency [20]

Nc1ccc(N=Nc2ccccc2)c(N)c1
active: Potency [11] 53.3 µM | Potency [12] 53.3 µM | Potency [13] 59.8 µM
inactive: outcome [1] | Potency [2] | outcome [3] | outcome [4] | outcome [5] | Potency [6] | outcome [7] | Potency [8] | Potency [9] | Potency [10] | Potency [14] | Potency [15]

CC(C)(C)C(=O)C(=O)O
inactive: outcome [1] | Potency [2] | outcome [3] | outcome [4] | outcome [5] | Potency [6] | outcome [7] | Potency [8] | Potency [9] | Potency [16] | Potency [10] | Potency [11] | Potency [12] | Potency [14] | Potency [15]

C=C(C)[C@@H]1CCC2=CCC[C@@H](C)[C@]2(C)C1
active: Potency [11] 27.3 µM | Potency [12] 27.3 µM | Potency [13] 15.4 µM
inactive: outcome [1] | Potency [2] | outcome [3] | outcome [4] | outcome [5] | Potency [6] | outcome [7] | Potency [8] | Potency [9] | Potency [10] | Potency [14] | Potency [17] | outcome [18] | outcome [19] | Potency [15] | Potency [20]

Cc1cc2c(OCC(CNC(C)(C)C)OC(=O)c3ccccc3)cccc2[nH]1 (stereo not drawn)
inactive: outcome [1] | Potency [2] | outcome [3] | outcome [4] | outcome [5] | Potency [6] | outcome [7] | Potency [8] | Potency [9] | Potency [16] | Potency [10] | Potency [14] | Potency [15]

O=C(O)CCCCCCCCCCCBr
inactive: outcome [1] | Potency [2] | outcome [3] | outcome [4] | outcome [5] | Potency [6] | outcome [7] | Potency [8] | Potency [9] | Potency [16] | Potency [10] | Potency [12] | Potency [13] | Potency [14] | Potency [15]

CC1(C)O[C@@H]2C[C@H]3[C@@H]4C[C@H](F)C5=CC(=O)C=C[C@]5(C)[C@H]4[C@@H](O)C[C@]3(C)[C@]2(C(=O)CO)O1
inactive: fluorescence, % of fluorescein [1] -0.126% [at 18.6 µM] | fluorescence, % of fluorescent control [2] -0.131% [at 18.6 µM] | activity change [3] -0.178% [at 18.6 µM] | fluorescence, % of fluorescent control [4] -0.673% [at 18.6 µM] | fluorescence, % of Rose Bengal [5] -0.32% [at 18.6 µM] | fluorescence, % of fluorescent control [6] -0.0967% [at 18.6 µM] | fluorescence, % of fluorescein control [7] -0.129% [at 18.6 µM] | fluorescence, % of fluorescent control [8] -0.0461% [at 18.6 µM] | Potency [10] | Potency [11] | Potency [12] | Potency [13] | Potency [15]
active: Potency [9] 1.29 µM [inconclusive]

c1ccc(C[n+]2cccc3ccccc32)cc1
active: Potency [11] 54.5 µM | Potency [12] 27.3 µM | Potency [13] 27.3 µM | Potency [15] 61.1 µM
inactive: outcome [1] | Potency [2] | outcome [3] | outcome [4] | outcome [5] | Potency [6] | outcome [7] | Potency [8] | Potency [9] | Potency [16] | Potency [10]

Source: PubChem BioAssay (Tox21)
